Data as given in PubChem BioAssay (EPA / NIEHS).
The source made the active and inactive calls. How the source made its calls: active means hit-call score of the fitted dose curve at least 0.9, where 1 is the maximum; inactive means score below 0.9.

Key:
[1] = target: Transcription factor E2F1 (Homo sapiens) (UniProt Q01094); test: ATG_E2F_CIS: Attagene CIS-FACTORIAL HepG2 Assay for human E2F Transcription Factor 1 (AID 2282935); conditions: HepG2 Attagene cis-reporter, E2F reporter RNA transcripts; actives raise or lower the signal
Sequence of Transcription factor E2F1 (Homo sapiens) (Q01094 whole entry, looked up): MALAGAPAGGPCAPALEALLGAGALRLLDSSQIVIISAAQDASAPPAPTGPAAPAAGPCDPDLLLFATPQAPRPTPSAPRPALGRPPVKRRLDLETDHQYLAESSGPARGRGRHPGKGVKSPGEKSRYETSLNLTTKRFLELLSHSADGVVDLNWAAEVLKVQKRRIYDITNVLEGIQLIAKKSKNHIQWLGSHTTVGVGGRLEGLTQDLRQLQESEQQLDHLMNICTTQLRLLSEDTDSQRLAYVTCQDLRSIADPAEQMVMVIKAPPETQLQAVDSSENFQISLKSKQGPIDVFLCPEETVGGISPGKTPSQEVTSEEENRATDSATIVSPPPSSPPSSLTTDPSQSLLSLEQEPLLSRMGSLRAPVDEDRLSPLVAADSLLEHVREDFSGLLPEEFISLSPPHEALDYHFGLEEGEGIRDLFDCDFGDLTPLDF
Procedure, shortened: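 Cis-element reporter mRNA induction in transiently transfected HepG2, 24 h exposure. Activity fitted in both directions relative to DMSO negative control.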

[2] = ATG_E_Box_CIS: Attagene CIS-FACTORIAL HepG2 Assay for human Enhancer Box (E-box) (AID 2282936); conditions: HepG2 E-box cis-reporter transcription, actives raise or lower the signal
Procedure, shortened: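 Cells: HepG2 (human liver), transient MRTU transfection. Exposure 24 h. RNA → oligo(dT) RT → PCR → 6-FAM label → HpaI → CE. Activity fitted both directions relative to DMSO.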

[3] = ATG_M_61_CIS: Attagene CIS-FACTORIAL HepG2 Assay for M61 Transcription Factor (Internal Marker) (AID 2282937); conditions: HepG2 Attagene CIS-FACTORIAL M61 internal marker reporter; actives raise or lower the signal
Procedure, shortened: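 HepG2 cells transiently transfected with cis-element-driven multiple reporter transcription units, dosed for 24 h. Reporter mRNA measured by RT-PCR, 6-FAM primer-extension labelling, HpaI digestion and capillary electrophoresis; bidirectional fit versus DMSO baseline.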

[4] = ATG_EGR_CIS: Attagene CIS-FACTORIAL HepG2 Assay for human Early Growth Response 1 (EGR1) (AID 2282938); conditions: HepG2 Attagene CIS-FACTORIAL EGR reporter mRNA; actives raise or lower the signal
Procedure, shortened: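 HepG2 cells transiently transfected with cis-promoter-driven multiplexed reporter transcription units; reporter mRNA measured 24 h after compound dosing by RT-PCR, 6-FAM primer extension, HpaI digestion and capillary electrophoresis. Bidirectional fit versus DMSO baseline.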

[5] = ATG_M_19_CIS: Attagene CIS-FACTORIAL HepG2 Assay for M19 Transcription Factor (Internal Marker) (AID 2282939); conditions: HepG2 Attagene CIS-FACTORIAL M19 internal marker reporter; actives raise or lower the signal
Procedure, shortened: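 HepG2, MRTU transient transfection, 24 h dosing. Total RNA → RT-PCR → 6-FAM primer extension → HpaI digest → CE fluorescence. Bidirectional curve fit, DMSO negative control.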

[6] = ATG_ERE_CIS: Attagene CIS-FACTORIAL HepG2 Assay for Estrogen Response Element (ERE) (AID 2282940); conditions: HepG2 ERE cis-reporter, Attagene RNA transcript; actives raise or lower the signal
Procedure, shortened: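 After a 24 h chemical treatment, RNA from reporter-transfected HepG2 cells is reverse-transcribed, PCR-amplified and fluorescently labelled. Fragments separated by capillary electrophoresis give reporter signal; DMSO serves as negative control.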

[7] = ATG_Ets_CIS: Attagene CIS-FACTORIAL HepG2 Assay for human Erythroblast Transformation Specific (ETS) (AID 2282941); conditions: HepG2 ETS cis-reporter transcription, actives raise or lower the signal
Procedure, shortened: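 HepG2 cells transiently transfected with cis-promoter reporter transcription units were dosed for 24 h; reporter mRNA was measured by RT-PCR, 6-FAM primer extension, HpaI digestion and capillary electrophoresis, with bidirectional fitting against DMSO baseline.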

[8] = target: Hepatocyte nuclear factor 3-beta (Homo sapiens) (UniProt Q9Y261); test: ATG_FoxA2_CIS: Attagene CIS-FACTORIAL HepG2 Assay for human Forkhead box A2 (FOXA2) (AID 2282942); conditions: HepG2 cis-reporter transcription factor activity, 24 h; actives raise or lower the signal
Sequence of Hepatocyte nuclear factor 3-beta (Homo sapiens) (Q9Y261 whole entry, looked up): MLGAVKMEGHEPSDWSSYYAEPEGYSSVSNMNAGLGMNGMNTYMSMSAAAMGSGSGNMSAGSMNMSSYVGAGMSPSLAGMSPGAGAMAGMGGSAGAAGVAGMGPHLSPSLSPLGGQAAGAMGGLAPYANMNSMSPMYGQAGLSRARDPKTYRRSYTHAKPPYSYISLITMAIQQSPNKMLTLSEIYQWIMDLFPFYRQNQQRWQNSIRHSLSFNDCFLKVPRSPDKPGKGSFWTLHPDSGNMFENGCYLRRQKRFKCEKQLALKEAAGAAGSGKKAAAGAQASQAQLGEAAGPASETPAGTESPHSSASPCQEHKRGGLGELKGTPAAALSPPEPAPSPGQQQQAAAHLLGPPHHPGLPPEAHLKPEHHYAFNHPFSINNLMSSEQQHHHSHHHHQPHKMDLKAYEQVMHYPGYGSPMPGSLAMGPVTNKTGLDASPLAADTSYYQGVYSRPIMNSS
Procedure, shortened: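 HepG2 cells transiently transfected with multiple cis-regulated reporter transcription units, dosed for 24 h. Reporter mRNA measured by RT-PCR, 6-FAM labelling, HpaI digestion and capillary electrophoresis; bidirectional fitting against DMSO baseline.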

[9] = ATG_FoxO_CIS: Attagene CIS-FACTORIAL HepG2 Assay for human Forkhead box O (FoxO) (AID 2282943); conditions: HepG2 Attagene cis-reporter, FoxO element, mRNA; actives raise or lower the signal
Procedure, shortened: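 Endogenous transcription factor activity read from multiplexed cis-promoter reporter transcripts in transiently transfected HepG2, 24 h after dosing. Reporter RNA measured via RT-PCR plus capillary electrophoresis of FAM-labeled products; gain or loss relative to DMSO.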

[10] = ATG_GATA_CIS: Attagene CIS-FACTORIAL HepG2 Assay for human GATA Binding Protein (AID 2282944); conditions: HepG2 GATA cis-element reporter, Attagene multiplex mRNA; actives raise or lower the signal
Procedure, shortened: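 Cells: HepG2, transiently transfected with cis-regulated reporter transcription units. Exposure: 24 h. Detection: RT-PCR plus capillary electrophoresis of FAM-labeled fragments. Analysis: bidirectional, DMSO as baseline.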

[11] = ATG_GLI_CIS: Attagene CIS-FACTORIAL HepG2 Assay for human Zinc Finger Protein GLI1 (AID 2282945); conditions: HepG2, Attagene cis-factorial reporter mRNA, GLI element; actives raise or lower the signal
Procedure, shortened: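 Bidirectional curve fits relative to DMSO, using reporter mRNA levels from RT-PCR plus capillary electrophoresis. Cells were HepG2 transiently carrying cis-regulated reporter constructs, harvested 24 h after dosing.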

[12] = ATG_GRE_CIS: Attagene CIS-FACTORIAL HepG2 Assay for human Glucocorticoid Response Elements (GRE) (AID 2282947); conditions: HepG2 GRE cis-reporter, Attagene multiplex mRNA; actives raise or lower the signal
Procedure, shortened: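 Transient MRTU transfection of human HepG2 liver cells; cis-regulated reporters report endogenous factors. 24 h dosing → RNA isolation → RT-PCR → 6-FAM primer extension → HpaI cut → CE fragment analysis. Bidirectional fit, DMSO negative control.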

[13] = ATG_ISRE_CIS: Attagene CIS-FACTORIAL HepG2 Assay for human Interferon Regulatory Factor 1 (IRF1) binding to an Interferon-Stimulated Response Element (ISRE) (AID 2282948); conditions: HepG2 ISRE cis-reporter (Attagene), mRNA transcription readout; actives raise or lower the signal
Procedure, shortened: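 HepG2 cells transiently transfected with multiplexed cis-promoter reporter units; after 24 h compound exposure, reporter mRNA quantified by RT-PCR, FAM labelling, HpaI digestion and capillary electrophoresis. Bidirectional fit versus DMSO baseline.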

[14] = ATG_M_32_CIS: Attagene CIS-FACTORIAL HepG2 Assay for M32 Transcription Factor (Internal Marker) (AID 2282949); conditions: HepG2 Attagene cis-factorial M32 reporter, mRNA; actives raise or lower the signal;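 further: background control marker of the multiplexed CIS panel rather than a real target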
Procedure, shortened: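 Fluorescent capillary electrophoresis peaks of HpaI-digested, FAM-labelled RT-PCR reporter products give the signal. Source: transiently transfected human liver HepG2 cells, 24 h after chemical dosing; bidirectional fitting against DMSO.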

[15] = ATG_M_06_CIS: Attagene CIS-FACTORIAL HepG2 Assay for M06 Transcription Factor (Internal Marker) (AID 2282950); conditions: HepG2 Attagene CIS-FACTORIAL M06 internal marker reporter; actives raise or lower the signal
Procedure, shortened: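 Measured 24 h post-dosing in transiently transfected HepG2 cells, this internal-marker endpoint reports reporter mRNA via RT-PCR with fluorescent primer extension and capillary electrophoresis. DMSO served as negative control and baseline for bidirectional fitting.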

[16] = target: Hypoxia-inducible factor 1-alpha (Homo sapiens) (UniProt Q16665); test: ATG_HIF1a_CIS: Attagene CIS-FACTORIAL HepG2 Assay for human Hypoxia Inducible Factor 1 (HIF1A) (AID 2282951); conditions: HepG2 Attagene cis-factorial HIF1a reporter transcription; actives raise or lower the signal
Sequence of Hypoxia-inducible factor 1-alpha (Homo sapiens) (Q16665 whole entry, looked up): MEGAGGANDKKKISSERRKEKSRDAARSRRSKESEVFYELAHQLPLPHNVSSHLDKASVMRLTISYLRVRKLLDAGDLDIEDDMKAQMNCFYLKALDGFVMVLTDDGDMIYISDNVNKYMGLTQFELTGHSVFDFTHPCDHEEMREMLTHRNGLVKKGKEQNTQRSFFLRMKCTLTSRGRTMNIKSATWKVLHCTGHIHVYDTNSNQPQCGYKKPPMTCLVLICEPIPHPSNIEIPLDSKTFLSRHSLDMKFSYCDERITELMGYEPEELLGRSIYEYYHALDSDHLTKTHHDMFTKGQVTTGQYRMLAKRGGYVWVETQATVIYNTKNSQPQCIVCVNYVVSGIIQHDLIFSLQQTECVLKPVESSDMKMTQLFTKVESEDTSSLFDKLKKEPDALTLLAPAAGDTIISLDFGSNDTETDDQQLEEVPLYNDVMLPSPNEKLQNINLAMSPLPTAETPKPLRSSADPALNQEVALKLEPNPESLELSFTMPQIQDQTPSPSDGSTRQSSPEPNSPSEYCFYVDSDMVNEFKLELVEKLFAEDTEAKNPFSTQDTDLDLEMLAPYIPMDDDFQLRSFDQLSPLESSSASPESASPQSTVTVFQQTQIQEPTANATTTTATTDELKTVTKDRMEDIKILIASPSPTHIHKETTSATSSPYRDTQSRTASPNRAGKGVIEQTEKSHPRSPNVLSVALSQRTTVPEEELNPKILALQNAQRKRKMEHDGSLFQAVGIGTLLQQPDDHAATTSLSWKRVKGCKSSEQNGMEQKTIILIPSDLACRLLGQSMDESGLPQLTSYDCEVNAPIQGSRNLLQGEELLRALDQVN
Procedure, shortened: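 HepG2 cells transiently transfected with multiplexed cis-promoter reporter units; reporter mRNA read 24 h after dosing by RT-PCR, 6-FAM primer-extension labelling, HpaI digestion and capillary electrophoresis. Bidirectional fit versus DMSO baseline.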

[17] = ATG_MRE_CIS: Attagene CIS-FACTORIAL HepG2 Assay for human Metal Responsive Element (MRE) (AID 2282954); conditions: HepG2 MRE cis-reporter transcription, Attagene multiplex; actives raise or lower the signal
Procedure, shortened: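 Transient MRTU transfection of HepG2 (FuGene 6); 24 h dosing; total RNA → oligo(dT) RT, PCR, 6-FAM primer extension, HpaI cut, CE. Bidirectional fit vs DMSO.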

[18] = target: Bile acid receptor (Homo sapiens) (UniProt Q96RI1); test: ATG_IR1_CIS: Attagene CIS-FACTORIAL HepG2 Assay for human Nuclear Receptor Subfamily 1 Group H Member 4 (NR1H4), IR1 submotif (AID 2282946); conditions: IR1 reporter transcription, actives raise or lower the signal
Sequence of Bile acid receptor (Homo sapiens) (Q96RI1 whole entry, looked up, the tested form may be a part): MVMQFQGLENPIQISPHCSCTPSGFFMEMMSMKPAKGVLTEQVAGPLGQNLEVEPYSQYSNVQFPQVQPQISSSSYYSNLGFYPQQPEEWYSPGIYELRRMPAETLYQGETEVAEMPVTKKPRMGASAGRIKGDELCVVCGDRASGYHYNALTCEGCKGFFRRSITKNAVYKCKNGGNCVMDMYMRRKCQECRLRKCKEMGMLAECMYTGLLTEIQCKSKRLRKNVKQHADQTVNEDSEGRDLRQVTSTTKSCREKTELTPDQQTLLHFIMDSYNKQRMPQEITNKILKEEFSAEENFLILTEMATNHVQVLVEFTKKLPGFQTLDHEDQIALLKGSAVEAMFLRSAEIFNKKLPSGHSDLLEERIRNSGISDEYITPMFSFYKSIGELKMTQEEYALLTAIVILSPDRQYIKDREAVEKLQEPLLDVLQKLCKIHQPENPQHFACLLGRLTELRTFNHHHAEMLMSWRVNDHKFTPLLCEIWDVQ
Procedure, shortened: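 Cells (human HepG2) carry transiently transfected cis-promoter reporter transcription units. Compounds are incubated 24 h, total RNA is reverse-transcribed and amplified, and labelled fragments are resolved by capillary electrophoresis. Curves use DMSO as baseline.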

[19] = target: Hepatocyte nuclear factor 6 (Homo sapiens) (UniProt Q9UBC0); test: ATG_HNF6_CIS: Attagene CIS-FACTORIAL HepG2 Assay for human Hepatocyte Nuclear Factor 6 (HNF6) (AID 2282952); conditions: HepG2 Attagene cis-factorial HNF6 reporter transcription; actives raise or lower the signal
Sequence of Hepatocyte nuclear factor 6 (Homo sapiens) (Q9UBC0 whole entry, looked up, the tested form may be a part): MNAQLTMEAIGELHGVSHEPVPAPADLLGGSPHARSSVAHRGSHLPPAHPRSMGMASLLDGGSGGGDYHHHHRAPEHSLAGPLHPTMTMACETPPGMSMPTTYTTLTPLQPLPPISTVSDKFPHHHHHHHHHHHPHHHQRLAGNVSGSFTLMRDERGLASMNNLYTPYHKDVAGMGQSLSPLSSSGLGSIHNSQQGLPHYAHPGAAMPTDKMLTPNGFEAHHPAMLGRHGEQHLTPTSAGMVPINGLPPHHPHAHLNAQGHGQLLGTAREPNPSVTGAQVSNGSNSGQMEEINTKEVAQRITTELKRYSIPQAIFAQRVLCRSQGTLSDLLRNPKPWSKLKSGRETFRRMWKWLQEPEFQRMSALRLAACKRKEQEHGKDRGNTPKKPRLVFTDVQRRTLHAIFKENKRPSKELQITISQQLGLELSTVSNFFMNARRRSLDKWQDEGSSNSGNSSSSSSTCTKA
Procedure, shortened: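 Reporter mRNA induction or loss in HepG2 after 24 h exposure; transient cis-MRTU transfection; fragments quantified by capillary electrophoresis; bidirectional analysis, DMSO as negative control.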

[20] = target: Heat shock factor protein 1 (Homo sapiens) (UniProt Q00613); test: ATG_HSE_CIS: Attagene CIS-FACTORIAL HepG2 Assay for human Heat Shock Transcription Factor 1 (HSE) (AID 2282953); conditions: HepG2 HSE cis-reporter, Attagene RNA transcription; actives raise or lower the signal
Sequence of Heat shock factor protein 1 (Homo sapiens) (Q00613 whole entry, looked up): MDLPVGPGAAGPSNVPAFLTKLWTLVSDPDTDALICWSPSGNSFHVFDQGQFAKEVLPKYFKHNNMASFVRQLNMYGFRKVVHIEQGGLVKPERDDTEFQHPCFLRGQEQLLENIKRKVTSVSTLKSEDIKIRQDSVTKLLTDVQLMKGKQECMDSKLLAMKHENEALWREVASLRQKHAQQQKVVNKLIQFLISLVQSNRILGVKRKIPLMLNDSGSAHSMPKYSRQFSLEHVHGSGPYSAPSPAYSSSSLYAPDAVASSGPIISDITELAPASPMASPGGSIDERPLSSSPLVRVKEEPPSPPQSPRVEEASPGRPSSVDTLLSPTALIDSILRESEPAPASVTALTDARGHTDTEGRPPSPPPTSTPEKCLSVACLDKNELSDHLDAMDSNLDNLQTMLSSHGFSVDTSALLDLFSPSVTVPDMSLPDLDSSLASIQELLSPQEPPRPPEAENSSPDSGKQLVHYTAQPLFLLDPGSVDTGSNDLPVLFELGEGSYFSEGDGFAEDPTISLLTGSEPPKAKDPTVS
Procedure, shortened: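 Reporter mRNA induction in HepG2 is measured 24 h after dosing, using transiently transfected multiplexed cis-regulated reporter units. Signal comes from capillary electrophoresis of labelled RT-PCR products, with DMSO as negative control.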

Measured: AC50

O=Cc1ccccc1O
active: [6] 25.2 µM
not listed: [18] | [19] | [20]
inactive: all other assays above

CCOCC(C)O (stereo not drawn)
not listed: [16]
inactive: all other assays above

C=CCOC(=O)/C=C\C(=O)OCC=C
active: [4] 34.3 µM | [7] 13.2 µM | [9] 101 µM | [13] 19.7 µM | [16] 18.6 µM | [19] 28 µM
not listed: [14] | [15] | [17] | [20]
inactive: all other assays above

O=S1(=O)CC=CC1
not listed: [18] | [20]
inactive: all other assays above

CCCCCCCOC(C)=O
active: [6] 3.71 µM
not listed: [12] | [17] | [18] | [20]
inactive: all other assays above

CC(=O)OC(C)(C)C1CC=C(C)CC1 (stereo not drawn)
active: [6] 26.1 µM
not listed: [12] | [17] | [18] | [20]
inactive: all other assays above

COC(=O)C(C)Oc1ccc(Oc2ncc(C(F)(F)F)cc2Cl)cc1 (stereo not drawn)
active: [2] 180 µM | [4] 76.1 µM | [17] 100 µM
not listed: [12] | [18]
inactive: all other assays above

C=C(C)C(=O)OCCC(C)OC(=O)C(=C)C (stereo not drawn)
not listed: [14] | [18] | [20]
inactive: all other assays above

CCCCCCCCCCO[C@@H]1O[C@H](CO)[C@@H](O)[C@H](O)[C@H]1O
not listed: [12] | [18]
inactive: all other assays above

Nc1ccc(N)c([N+](=O)[O-])c1
active: [6] 41.6 µM [middle of 5 runs]
not listed: [14] | [17] | [18] | [19] | [20]
inactive: all other assays above

CCCCCCOc1ccc(O)cc1
active: [6] 2.79 µM | [20] 11.3 µM
not listed: [12] | [17] | [18]
inactive: all other assays above

CN(C)C
not listed: [12] | [17] | [18]
inactive: all other assays above

CN(C)C(=O)Nc1ccccc1
not listed: [12] | [18]
inactive: all other assays above

OC[C@@H](O)[C@H](O)[C@@H](O)[C@@H](O)CO
active: [6] 30.1 µM
not listed: [12] | [16] | [18]
inactive: all other assays above

CC(=O)c1cccnc1
not listed: [15] | [18] | [20]
inactive: all other assays above

FC(F)(F)c1ccc(Cl)c(Cl)c1
not listed: [15] | [18] | [19]
inactive: all other assays above
